Test [1] deals with Tyrosine-protein kinase Fyn (Homo sapiens) (UniProt P06241). The note with it: at 1 µM.
Test [2] has as its target Tyrosine-protein kinase HCK (Homo sapiens) (UniProt P08631). To be noted: at 0.1 µM.
Test [3] shares this target. The note with it: at 1 µM.
Test [4] deals with Insulin-like growth factor 1 receptor (Homo sapiens) (UniProt P08069). To be noted: at 0.1 µM.
For test [5] the target is unchanged. To be noted: at 1 µM.
For test [6], the target named is Insulin receptor (Homo sapiens) (UniProt P06213). To be noted: at 0.1 µM.
Insulin receptor (Homo sapiens), sequence (P06213 28-758 limits assumed): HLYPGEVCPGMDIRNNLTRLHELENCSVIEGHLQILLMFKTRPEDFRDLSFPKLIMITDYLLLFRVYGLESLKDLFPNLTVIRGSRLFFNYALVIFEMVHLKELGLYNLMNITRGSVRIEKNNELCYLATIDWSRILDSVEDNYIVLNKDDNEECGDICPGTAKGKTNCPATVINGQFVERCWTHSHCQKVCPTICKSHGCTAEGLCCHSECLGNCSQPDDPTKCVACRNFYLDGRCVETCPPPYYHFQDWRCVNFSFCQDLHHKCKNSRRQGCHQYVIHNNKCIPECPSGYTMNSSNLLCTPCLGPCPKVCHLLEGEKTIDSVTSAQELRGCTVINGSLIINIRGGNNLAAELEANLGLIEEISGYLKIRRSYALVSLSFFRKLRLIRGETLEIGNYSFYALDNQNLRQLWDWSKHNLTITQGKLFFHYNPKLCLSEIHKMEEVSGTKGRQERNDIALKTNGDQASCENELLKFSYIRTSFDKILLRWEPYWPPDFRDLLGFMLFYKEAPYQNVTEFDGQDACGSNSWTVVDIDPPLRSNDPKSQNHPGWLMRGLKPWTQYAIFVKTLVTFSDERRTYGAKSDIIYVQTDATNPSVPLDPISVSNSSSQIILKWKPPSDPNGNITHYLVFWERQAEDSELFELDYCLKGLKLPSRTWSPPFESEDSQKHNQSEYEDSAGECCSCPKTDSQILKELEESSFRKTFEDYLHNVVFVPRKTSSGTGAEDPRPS
Insulin receptor (Homo sapiens), sequence (P06213 763-1382 limits assumed): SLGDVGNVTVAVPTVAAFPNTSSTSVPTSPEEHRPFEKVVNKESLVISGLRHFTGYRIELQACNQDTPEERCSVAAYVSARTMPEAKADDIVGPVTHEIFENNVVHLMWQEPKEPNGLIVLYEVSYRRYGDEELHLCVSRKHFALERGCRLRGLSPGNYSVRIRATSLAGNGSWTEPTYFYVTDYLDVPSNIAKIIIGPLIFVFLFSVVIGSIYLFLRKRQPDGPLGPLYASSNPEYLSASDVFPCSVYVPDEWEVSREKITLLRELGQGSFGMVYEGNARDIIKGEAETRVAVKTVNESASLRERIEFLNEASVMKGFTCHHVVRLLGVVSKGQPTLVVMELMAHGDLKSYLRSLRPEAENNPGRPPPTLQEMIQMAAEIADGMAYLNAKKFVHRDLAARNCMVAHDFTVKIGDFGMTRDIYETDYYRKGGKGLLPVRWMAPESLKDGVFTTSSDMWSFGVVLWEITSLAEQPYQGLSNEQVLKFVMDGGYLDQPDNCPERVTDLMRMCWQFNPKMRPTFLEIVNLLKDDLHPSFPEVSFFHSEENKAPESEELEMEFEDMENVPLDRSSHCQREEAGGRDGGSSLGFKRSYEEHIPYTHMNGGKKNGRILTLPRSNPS
Test [7] has the same target. The note with it: at 1 µM.
Test [8] has as its target Insulin receptor-related protein (Homo sapiens) (UniProt P14616). The note with it: at 0.1 µM.
The target is the same in test [9]. To be noted: at 1 µM.
Test [10] concerns the target T1, Tyrosine-protein kinase ITK/TSK (Homo sapiens) (UniProt Q08881).
T1 sequence (whole entry): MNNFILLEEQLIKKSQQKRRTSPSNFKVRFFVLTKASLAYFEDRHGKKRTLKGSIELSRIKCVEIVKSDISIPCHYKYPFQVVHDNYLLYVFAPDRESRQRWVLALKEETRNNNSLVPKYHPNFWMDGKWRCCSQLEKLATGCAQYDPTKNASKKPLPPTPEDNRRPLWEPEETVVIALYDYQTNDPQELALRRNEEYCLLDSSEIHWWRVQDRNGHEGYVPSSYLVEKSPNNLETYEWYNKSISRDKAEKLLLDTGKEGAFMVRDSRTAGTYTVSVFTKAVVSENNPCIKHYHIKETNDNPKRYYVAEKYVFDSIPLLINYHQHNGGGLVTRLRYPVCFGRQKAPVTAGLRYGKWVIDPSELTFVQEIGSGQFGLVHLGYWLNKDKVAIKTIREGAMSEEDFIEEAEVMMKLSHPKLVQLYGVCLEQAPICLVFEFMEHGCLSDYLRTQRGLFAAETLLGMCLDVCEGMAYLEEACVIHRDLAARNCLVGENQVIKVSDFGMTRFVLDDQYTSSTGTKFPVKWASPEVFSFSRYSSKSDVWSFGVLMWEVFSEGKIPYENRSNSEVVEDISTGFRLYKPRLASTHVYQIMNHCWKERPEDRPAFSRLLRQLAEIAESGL
To be noted: at 0.1 µM.

The target of test [11] is T1, Tyrosine-protein kinase ITK/TSK (Homo sapiens). To be noted: at 1 µM.
In test [12] the target is Tyrosine-protein kinase JAK1 (Homo sapiens) (UniProt P23458). To be noted: at 0.1 µM.
Tyrosine-protein kinase JAK1 (Homo sapiens), sequence (P23458 whole entry): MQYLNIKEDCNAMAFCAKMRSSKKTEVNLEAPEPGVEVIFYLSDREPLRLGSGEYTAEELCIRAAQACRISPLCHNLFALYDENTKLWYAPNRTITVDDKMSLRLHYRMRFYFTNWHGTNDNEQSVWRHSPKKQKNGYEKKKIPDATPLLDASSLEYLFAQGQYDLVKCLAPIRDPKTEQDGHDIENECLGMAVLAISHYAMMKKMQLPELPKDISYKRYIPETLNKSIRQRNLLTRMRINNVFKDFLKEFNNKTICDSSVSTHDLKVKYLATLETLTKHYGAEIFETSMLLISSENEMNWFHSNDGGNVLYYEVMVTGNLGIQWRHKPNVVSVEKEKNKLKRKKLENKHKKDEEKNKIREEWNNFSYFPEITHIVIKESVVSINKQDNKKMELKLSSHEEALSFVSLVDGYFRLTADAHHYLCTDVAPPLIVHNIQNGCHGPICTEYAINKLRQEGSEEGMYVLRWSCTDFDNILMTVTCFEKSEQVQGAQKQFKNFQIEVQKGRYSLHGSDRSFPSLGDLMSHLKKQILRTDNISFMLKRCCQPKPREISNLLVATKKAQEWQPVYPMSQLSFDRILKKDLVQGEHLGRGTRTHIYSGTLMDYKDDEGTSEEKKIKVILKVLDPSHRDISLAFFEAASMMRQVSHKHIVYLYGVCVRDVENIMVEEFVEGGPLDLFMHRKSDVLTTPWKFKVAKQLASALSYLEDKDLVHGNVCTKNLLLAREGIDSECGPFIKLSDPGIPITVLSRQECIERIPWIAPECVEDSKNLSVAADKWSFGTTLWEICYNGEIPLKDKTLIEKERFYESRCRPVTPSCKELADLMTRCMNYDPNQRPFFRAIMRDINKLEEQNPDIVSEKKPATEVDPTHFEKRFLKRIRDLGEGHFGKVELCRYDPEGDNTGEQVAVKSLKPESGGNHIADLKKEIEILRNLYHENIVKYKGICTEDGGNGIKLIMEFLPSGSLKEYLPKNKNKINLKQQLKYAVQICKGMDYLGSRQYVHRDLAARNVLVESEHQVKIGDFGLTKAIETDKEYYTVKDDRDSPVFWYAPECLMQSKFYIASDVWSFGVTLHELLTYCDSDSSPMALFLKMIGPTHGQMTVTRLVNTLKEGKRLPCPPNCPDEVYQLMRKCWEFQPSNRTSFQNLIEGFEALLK
Test [13] has the same target. The note with it: at 1 µM.
The target in test [14] is Tyrosine-protein kinase JAK2 (Homo sapiens) (UniProt O60674). To be noted: at 0.1 µM.
Tyrosine-protein kinase JAK2 (Homo sapiens), sequence (O60674 whole entry): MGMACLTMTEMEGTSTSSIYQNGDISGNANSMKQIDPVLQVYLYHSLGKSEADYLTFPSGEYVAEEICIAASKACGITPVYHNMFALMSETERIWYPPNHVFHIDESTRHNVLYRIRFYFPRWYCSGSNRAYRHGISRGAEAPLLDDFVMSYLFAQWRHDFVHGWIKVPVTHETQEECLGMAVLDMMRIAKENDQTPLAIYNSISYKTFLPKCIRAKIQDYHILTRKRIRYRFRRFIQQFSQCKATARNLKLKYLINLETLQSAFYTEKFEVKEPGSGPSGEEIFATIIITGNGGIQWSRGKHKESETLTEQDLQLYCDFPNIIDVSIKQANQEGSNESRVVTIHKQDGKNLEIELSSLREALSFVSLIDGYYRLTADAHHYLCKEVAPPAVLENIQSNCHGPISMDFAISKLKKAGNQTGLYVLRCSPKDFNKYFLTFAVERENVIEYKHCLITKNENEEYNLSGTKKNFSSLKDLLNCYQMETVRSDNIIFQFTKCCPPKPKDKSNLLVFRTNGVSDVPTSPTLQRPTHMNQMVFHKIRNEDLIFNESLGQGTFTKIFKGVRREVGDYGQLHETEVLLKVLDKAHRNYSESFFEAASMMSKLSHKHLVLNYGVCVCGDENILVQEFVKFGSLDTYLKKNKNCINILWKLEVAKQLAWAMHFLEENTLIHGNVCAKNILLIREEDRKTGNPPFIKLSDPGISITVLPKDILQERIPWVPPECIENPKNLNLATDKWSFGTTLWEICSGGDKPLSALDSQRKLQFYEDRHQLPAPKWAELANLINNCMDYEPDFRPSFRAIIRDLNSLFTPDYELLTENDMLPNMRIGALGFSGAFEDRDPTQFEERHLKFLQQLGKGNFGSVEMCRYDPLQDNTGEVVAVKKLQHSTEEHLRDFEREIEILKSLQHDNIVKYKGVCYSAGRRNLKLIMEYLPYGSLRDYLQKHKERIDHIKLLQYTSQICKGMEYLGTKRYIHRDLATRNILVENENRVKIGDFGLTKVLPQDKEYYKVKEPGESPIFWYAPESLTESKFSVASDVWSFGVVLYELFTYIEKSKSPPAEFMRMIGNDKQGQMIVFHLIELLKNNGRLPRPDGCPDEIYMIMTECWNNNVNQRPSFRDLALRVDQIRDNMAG
Test [15] has the same target. The note with it: at 1 µM.
Test [16] deals with T2, Tyrosine-protein kinase JAK3 (Homo sapiens) (UniProt P52333).
T2 sequence (whole entry): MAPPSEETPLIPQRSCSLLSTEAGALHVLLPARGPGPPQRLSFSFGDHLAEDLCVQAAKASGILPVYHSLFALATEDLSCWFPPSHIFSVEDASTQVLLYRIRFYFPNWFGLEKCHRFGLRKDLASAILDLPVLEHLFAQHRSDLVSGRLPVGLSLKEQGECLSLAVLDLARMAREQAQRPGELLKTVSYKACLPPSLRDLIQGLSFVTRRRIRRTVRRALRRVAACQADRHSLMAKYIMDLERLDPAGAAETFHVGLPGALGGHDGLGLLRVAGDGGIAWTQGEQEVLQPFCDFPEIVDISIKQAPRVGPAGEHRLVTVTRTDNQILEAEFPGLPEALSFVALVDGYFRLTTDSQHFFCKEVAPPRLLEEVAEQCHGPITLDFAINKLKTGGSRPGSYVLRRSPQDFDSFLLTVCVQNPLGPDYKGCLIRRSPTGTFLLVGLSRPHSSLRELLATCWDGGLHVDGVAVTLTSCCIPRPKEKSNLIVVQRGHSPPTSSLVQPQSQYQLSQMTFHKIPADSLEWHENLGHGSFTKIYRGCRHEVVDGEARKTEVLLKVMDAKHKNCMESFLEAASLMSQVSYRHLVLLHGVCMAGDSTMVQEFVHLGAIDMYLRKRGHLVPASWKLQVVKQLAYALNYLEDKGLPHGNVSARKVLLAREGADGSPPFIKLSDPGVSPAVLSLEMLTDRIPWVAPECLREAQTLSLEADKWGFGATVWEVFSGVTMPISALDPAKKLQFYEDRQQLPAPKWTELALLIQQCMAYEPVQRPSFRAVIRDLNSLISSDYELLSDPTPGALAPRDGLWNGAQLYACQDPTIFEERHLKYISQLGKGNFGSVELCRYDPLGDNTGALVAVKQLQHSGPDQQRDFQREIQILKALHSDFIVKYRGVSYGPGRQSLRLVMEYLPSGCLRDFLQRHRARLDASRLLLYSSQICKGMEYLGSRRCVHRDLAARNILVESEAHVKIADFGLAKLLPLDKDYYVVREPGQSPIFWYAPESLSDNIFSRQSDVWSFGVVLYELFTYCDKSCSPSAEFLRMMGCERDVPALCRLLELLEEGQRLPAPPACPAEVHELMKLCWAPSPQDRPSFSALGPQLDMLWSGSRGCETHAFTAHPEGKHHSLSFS
To be noted: at 0.1 µM.

In test [17] the target is T2, Tyrosine-protein kinase JAK3 (Homo sapiens). The note with it: at 1 µM.
The target of test [18] is Vascular endothelial growth factor receptor 2 (Homo sapiens) (UniProt P35968). To be noted: at 0.1 µM.
For test [19] the target is unchanged. The note with it: at 1 µM.
Test [20] deals with Mast/stem cell growth factor receptor Kit (Homo sapiens) (UniProt P10721). The note with it: at 0.1 µM.
Mast/stem cell growth factor receptor Kit (Homo sapiens), sequence (P10721 whole entry): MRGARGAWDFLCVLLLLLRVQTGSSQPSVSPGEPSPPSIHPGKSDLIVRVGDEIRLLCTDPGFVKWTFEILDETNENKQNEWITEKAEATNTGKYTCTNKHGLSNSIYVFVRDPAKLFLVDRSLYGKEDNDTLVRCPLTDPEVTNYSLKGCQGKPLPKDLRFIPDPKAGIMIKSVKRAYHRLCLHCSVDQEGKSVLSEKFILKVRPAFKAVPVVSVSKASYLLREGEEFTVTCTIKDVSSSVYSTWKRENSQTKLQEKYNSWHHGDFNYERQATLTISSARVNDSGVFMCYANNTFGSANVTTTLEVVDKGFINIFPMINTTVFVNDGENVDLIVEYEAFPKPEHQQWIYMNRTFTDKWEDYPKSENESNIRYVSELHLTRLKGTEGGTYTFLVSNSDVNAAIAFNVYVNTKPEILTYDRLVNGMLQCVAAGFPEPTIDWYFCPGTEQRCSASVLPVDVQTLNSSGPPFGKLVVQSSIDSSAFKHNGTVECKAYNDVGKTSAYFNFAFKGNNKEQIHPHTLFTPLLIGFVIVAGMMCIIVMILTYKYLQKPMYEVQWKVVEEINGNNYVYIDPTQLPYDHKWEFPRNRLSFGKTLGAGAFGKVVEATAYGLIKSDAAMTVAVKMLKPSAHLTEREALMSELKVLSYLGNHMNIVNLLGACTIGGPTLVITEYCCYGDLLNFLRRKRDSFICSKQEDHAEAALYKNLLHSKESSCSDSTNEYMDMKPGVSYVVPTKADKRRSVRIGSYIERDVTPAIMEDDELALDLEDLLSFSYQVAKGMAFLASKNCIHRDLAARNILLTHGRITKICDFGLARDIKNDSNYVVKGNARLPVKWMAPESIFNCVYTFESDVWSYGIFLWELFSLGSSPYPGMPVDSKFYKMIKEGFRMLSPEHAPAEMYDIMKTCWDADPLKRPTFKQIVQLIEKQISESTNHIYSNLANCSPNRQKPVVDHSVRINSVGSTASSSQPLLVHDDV

`Clc1ccc(-c2nn3ncccc3c2-c2ccnc(Nc3ccccc3)n2)cc1`: the inhibition in test [1] turned out to be 43.5%; in test [2], 7.64%; in test [3], 34.1%; in test [4] it was 3.71%; in [5], 5.4%; in test [6] it was 2.64%. Moreover, the inhibition in test [7] was 4.44%; in test [8], 0.65%; in test [9], 0.7%; in [10], 1.38%; in [11], 2.29%; in test [12], -4.43%. Moreover, the inhibition in test [13] is -2.06%; in test [14], 1.44%; in [15], 0.88%; in test [16] it was 0.42%; in test [17] it was 2.99%; in test [18] it was 11.2%. Moreover, the results for the inhibition in test [19] and in test [20] were 42.1% and 11.7%, respectively.
Take `CN1CCC(n2cnc(-c3ccc(F)cc3)c2-c2ccnc(N)n2)CC1`: the inhibition in test [1] amounted to 7.42%; in [2], 3.15%; in test [3] it was 7.9%; in test [4], 0.43%; in test [5], 3.19%; in test [6] it was 2.01%. In addition, the inhibition was determined as 5.41% in test [7]; 0.89% in test [8]; 1.43% in test [9]; 1.04% in [10]; 6.65% in test [11]; 1.99% in test [12]. Besides, the inhibition in test [13] was 8.12%; in [14] it was 0.06%; in test [15], 0.49%; in test [16] it was -0.36%; in [17], -2.05%; in test [18], 3.28%. Besides, the results for the inhibition in [19] and in [20] were 10.8% and 1.87%, respectively.
As to `CC(C)COC(=O)c1ccc2c(c1)/C(=C/Nc1ccc(S(N)(=O)=O)cc1)C(=O)N2`, the inhibition in test [1] came to 71.6%; in [2], 4.68%; in test [3] it was 38.5%; in [4] it was 0.52%; in [5], 1.72%; in test [6], 2.06%. In addition, the inhibition in test [7] is 2.17%; in test [8], -3.52%; in [9] it was 0.22%; in test [10], 0.34%; in test [11], 5.29%; in [12] it was 0.07%. Further, the inhibition in test [13] is 12.7%; in test [14], -0.31%; in test [15], 12.3%; in test [16] it was 2.41%; in [17] it was 45.5%; in test [18], 40.4%. The inhibition was 71.5% in test [19] and -0.74% in [20].
Consider `Nc1nc(-c2ccc(F)cc2)c(-c2ccc3ncccc3n2)s1`, for which the inhibition in test [1] worked out at 12.4%; in [2] it was 5.89%; in [3], 17.5%; in test [4] it was 4.9%; in [5] it was 24.4%; in test [6], 6.61%. The inhibition was found to be 43.3% in test [7]; 2.47% in test [8]; 1.87% in [9]; 2.58% in test [10]; 2.71% in test [11]; 2.95% in test [12]. Further, the inhibition in [13] is 6.76%; in [14] it was 2.05%; in [15], 4.07%; in [16] it was -0.98%; in [17], 1.8%; in [18], 33.2%. For the same molecule, the inhibition is 71.1% in test [19] and 3.28% in test [20].
With `CN1CCC(n2cnc(-c3ccc(F)cc3)c2-c2ccnc(Nc3ccccc3)n2)CC1`, the inhibition stood at 8.11% in test [1]; 4.85% in test [2]; 11.1% in test [3]; 1.01% in test [4]; 1.68% in test [5]; 1.5% in test [6]. Besides, the inhibition was 0.39% in [7]; 0.31% in [8]; 2.49% in test [9]; 0.83% in [10]; 1.68% in [11]; 1.51% in [12]. The inhibition was 8.4% in test [13]; 0.27% in test [14]; 0.26% in test [15]; -0.54% in test [16]; 1.46% in test [17]; 4.35% in test [18]. Further, the inhibition in test [19] amounted to 12.4%; in [20], 2.33%.
Consider `COC(=O)c1sc(-n2cnc3cc(OC)c(OC)cc32)cc1OCc1ccccc1C(F)(F)F`, for which the inhibition was 56.3% in test [1]; 9.79% in test [2]; 28.1% in [3]; 0.42% in test [4]; 0.25% in [5]; 5.09% in test [6]. In addition, the inhibition is 5.96% in [7]; 1.78% in test [8]; -0.14% in [9]; 1.1% in test [10]; 1.09% in test [11]; 3.38% in test [12]. The inhibition in test [13] was -0.23%; in [14], 0.91%; in test [15], 5.28%; in test [16], 0.11%; in test [17], 10.7%; in test [18], 15.2%. Further, the inhibition in test [19] was determined as 49.6%; in [20] it was 2.41%.

The record behind these values is ChEMBL document CHEMBL1961873, “Compounds: GSK PKIS; Assays: Nanosyn kinase panel” (2012).
